Assay results reported in the OligoGym collection.

target: LY96; assay: pooled miR-30 sensor sort-seq; sequence = guide strand; conditions: shRNA
Note: reference of the scale not given here.

| Sequence | sensor-assay potency score (higher = more potent) |
| --- | --- |
| TAAATCTCTCCTTGGAATGTAG | -0.351 |
| TGTATGAAATACTTGCATCGGA | -0.274 |
| AATTGCTTTAAATCTCTCCTTG | -0.268 |
| TTGCTTTAAATCTCTCCTTGGA | 0.126 |
| TAGGTGTATGAAATACTTGCAT | -0.275 |
| TTCAACAACACATTTGTATTTT | -1.05 |
| TATAATTGCTTTAAATCTCTCC | 0.0244 |
| TTGTTGTATTCACAGTCTCTCC | -1.2 |
| TTGTATTCACAGTCTCTCCCTT | 0.102 |
| TAATCGTCATCAGATCCTCGGC | -0.407 |
| TAGGATGACAAACTCCAAGCAA | -0.085 |
| AATAGCTTCAACAACACATTTG | -1.65 |

target: LYPD3; assay: as above; conditions: shRNA

| Sequence | sensor-assay potency score (higher = more potent) |
| --- | --- |
| ACTGTCTTCATCTTGTTCGGGG | 0.213 |
| TAGAAGTGGTGACAGATGTGGT | -0.342 |
| TCTGCTTTCTGCACGCAGCTGT | 0.703 |
